Screens: PubChem, National Center for Advancing Translational Sciences (NCATS)
Many of the other results were omitted from the sample, so hits are more common in it than they were.
Pf Dd2 growth – blocks in vitro growth of P. falciparum Dd2. P. falciparum Dd2 growth, SYBR Green, 72 h. AID 1347417. Potency, µM (titrated, usually from 28.9 µM), for inactives: top-dose activity, negative = inhibition, hits mostly inhibitors. 120,000 tested, 4.3% active; active = well fitted inhibition curve with a large enough effect;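 note: plate controls were DMSO vehicle for no effect and reference drug for full effect; nearly all actives have a fitted effect of over 65% in size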
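Infected erythrocytes (Dd2, 0.3% parasitemia, 2.5% hematocrit final) are added to compound in RPMI-1640/Albumax II medium, grown 72 h at 37C in low oxygen, then lysed with saponin/Triton-X containing SYBR Green and read by fluorescence.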
Starred values were filed as active, the others as inactive; i = inactive; [ ] = another dose, or the depositor's remark. Potency is the fitted concentration of half-maximal effect.

SMILES | Pf Dd2 growth
CCn1cc(CN2CCC(Oc3ccc4ccccc4c3)(C(=O)O)CC2)c(C)n1 | -14.8%
COc1ccc(-c2noc([C@@H]3C[C@H](NC(=O)NC(C)C)CN3C)n2)cc1 | 22.1%[44.1 µM]
CN1CCC(OC2CCN(C(=O)c3cccc(Br)c3)CC2)CC1 | i
COc1ccc(-c2noc(-c3nnn(-c4ccc(C)cc4C)c3C)n2)cc1 | 24.6%
COc1cc(-n2cnnn2)cc(-n2ccnc2-c2cc3n(n2)CCCNC3)c1 | 5.8%
Cc1ccc(CNC(=O)c2nnn(CC(=O)Nc3cc(C)ccc3C)c2N)cc1 | i
CCN(CC)Cc1ccc2c(c1)CNCCO2 | -24.4%
CC(=O)Nc1ccc(CN2CCC3(CN[S+](=O)([O-])c4ccccc4N3)C2)cc1 (centres undefined) | -9.9%
O=C(NC1CCCC1)c1ccc2c(c1)N(S(=O)(=O)c1ccccc1)CC2 | i
CC(=O)N1C[C@@H]2OCC(=O)N(c3ccccc3)[C@@H]2C1 | 2.4%[44.1 µM]
CCCN1CCN(CCCNC(=O)c2ccc3c(c2)sc2nc(-c4ccc(OC)cc4)cn23)CC1 | 1µM*
O=C(c1ccccc1Cl)N1CCC(N2CCCNC2=O)CC1 | 10.1%[44.1 µM]
CC(C)N[C@H]1C[C@@H](Cc2cc(-c3ccccc3)on2)C1(C)C | -8.3%[44.1 µM]
CCN(CC)c1cc(CCC(=O)N2CCN(c3ccc(Cl)cc3)CC2)ccn1 | 8.91µM*
CCN(CC)CCN(C(=O)c1ccco1)c1nc2ccc(Cl)cc2s1 | -4.8%
CC(C)c1ccc(NC(=O)O[C@@H]2CO[C@H]3[C@@H]2OC[C@@H]3NS(=O)(=O)c2cccs2)cc1 | 2.24µM*
O=C(Nc1ccc(F)cc1)C1CN(S(=O)(=O)c2cccnc2)CC12CCCCC2 (centres undefined) | -28.7%
Cc1ccc(-c2noc([C@@H]3CCCN3C(=O)Cc3ccccc3Cl)n2)cc1 | i
O=C(NCCc1nc(-c2cccnc2)n[nH]1)C1CCC(=O)N(C2CCCC2)C1 (centres undefined) | 20.8%
CC1=C[C@@H](CO)[C@H](C(C)C)C[C@H]1Cc1nnc(-c2cccnc2)o1 | i
O=C1[C@H]2CN(Cc3ccc(Cl)cc3)C[C@H]2C(=O)N1CCc1ccccc1 | -13.3%
CN(CC1CCOC1)C(=O)Nc1cc(F)cc(F)c1 (centres undefined) | -10.5%
Cc1ncccc1C(=O)N1CCCC(c2nc(-c3cccnc3)no2)CCNC(=O)CC1 (centres undefined) | i
COc1ccc(OC)c(-n2nnc(-c3nc(-c4ccc5c(c4)OCO5)no3)c2C)c1 | -6.2%
O=C1COCCN1C1CCN(S(=O)(=O)c2cccc(C(F)(F)F)c2)CC1 | 5.5%
SMILES | Pf Dd2 growth
CCS[C@H]1CCN2C(=O)c3ccccc3NC(=O)[C@H]12 | 3.8%[44.1 µM]
CCCNC(=O)NCCc1ncc(C)n1C(C)C | -4.3%
Cc1cccc(CN2C(=O)c3ccccc3S(=O)(=O)c3ccc(C(=O)OCC4CCCO4)cc32)c1 (centres undefined) | 11.5%
COc1ccccc1OCCNC(=O)C1CCc2ncc(-c3ccc(F)cc3)n2C1 (centres undefined) | -18.3%
O=C(Cc1cccc(F)c1)N1CCC2(CC1)NC(=O)N(c1ccccc1Cl)N2 | -26.8%
CCN1c2cc(C(=O)NCc3ccccc3OC)ccc2C(=O)N2CCCCCC21 (centres undefined) | 5.01µM*
CCCC(=O)N1CCN(C2CCN(CCc3ccccc3)C2=O)CC1 (centres undefined) | -1.5%
CCCc1nc(C(=O)N(C)Cc2cnn(-c3ccccc3C)c2)cs1 | 1.8%
COC(=O)c1sccc1S(=O)(=O)N(CC(=O)Nc1ccccc1F)c1ccccc1 | 55.4%
CN1CC(=O)N(c2ccccc2F)Cc2c1ncnc2N1CCC(c2ccccc2)CC1 | i
COc1ccc(CNC(=O)c2ccc3c(c2)N(Cc2cccc(Cl)c2)C(=O)c2ccccc2S3)c(OC)c1 | 11.2µM*
NCC(=O)N1CCC2(CC1)CN(C(=O)c1ccc(Cl)cc1)CCO2 | -0.7%
COc1ccc(C(=O)NCc2ccnc3[nH]ccc23)cc1 | -8.4%[44.1 µM]
O=C(CC1CC1)N1CCC(Oc2cnc3c(ccn3-c3cncnc3)c2)CC1 | i
Cc1ccc(-n2nc3c(N4CCC(C(=O)N5CCC(C)CC5)CC4)nnc(C)c3c2C)cc1 | 0.3%
CCC1=C(c2ccc(C)cc2)S(=O)(=O)N=C1N1CCC(C(=O)NCCc2ccc(Cl)cc2)CC1 | 8.91µM*
COCC1(CNC(=O)c2nc3ccccc3[nH]2)C[C@@H](O)[C@@H](O)C1 (some centres undefined) | 9.2%[44.1 µM]
C[S+](=O)([O-])N1CC2(CCN(Cc3c[nH]c4ccccc34)CC2)Cc2ccccc21 | 11.2µM*
COc1ccc(-c2csc(=Nc3ccccc3)n2CCO)cc1F | i
Cc1ccc([S+](=O)([O-])N2CCC(c3nn(C)c(=O)[nH]3)CC2)cc1 | -4.0%
Cc1ccc(-c2cc3c(=O)n(CCNC(=O)Cc4ccccc4Cl)ccn3n2)c(C)c1 | -7.0%
CCn1ccc(C(=O)N2CCC3(CCCCO3)CC2)n1 | i
CCOC(=O)c1c(NC(=O)c2ccc(S(=O)(=O)N(C)C3CCCCC3)cc2)sc2c1CCN(C(C)C)C2 | 11.2µM*
CCOC(=O)c1sc2ccccc2c1S(=O)(=O)Nc1cccc(C(F)(F)F)c1 | i
CN(C)CC(=O)N1Cc2ccccc2CC2(CCN(CC3CCOCC3)C2)C1 (centres undefined) | -20.8%
SMILES | Pf Dd2 growth
O=C(c1ccccc1)N1CCn2c(nn(-c3ccc(F)cc3F)c2=O)C1 | 4.8%
COc1cc(F)ccc1-c1cc2c(nc1-c1ccccc1)nc(C(=O)NCCN(C)C)n2C | 2.51µM*
COC(=O)c1ccc(OCC2c3cc(OC)c(OC)cc3CCN2C(=O)c2ccccc2C)cc1 (centres undefined) | 11.2µM*
COc1ccc(-c2ccccc2NC(=O)C2CCCN(CC=C(C)C)C2)cc1 (centres undefined) | 7.94µM*
COc1ccc(CN2C(=O)[C@@H]3C[C@@H](O)CN3C3(CN(Cc4cnc5ccccc5c4)C3)C2=O)cc1 | 7.08µM*
CCCNC(=O)[C@@H]1Cc2cn(Cc3nccn3C)c3cccc(c23)[C@H](CC(C)C)N1 | 10µM*
C[S+](=O)([O-])c1ccc(-c2ccc3ncn(-c4ccc(F)cc4F)c(=O)c3n2)cc1 | i
Cc1ccc(CNC(=O)c2noc(-c3ccc(F)cc3)n2)cc1 | 88.0%
CCOC(=O)c1c(C)sc(-c2c(-c3cc(C)ccc3C)[nH]c3c2c(=O)[nH]c(=O)n3C)c1O | -6.3%
O=C(Cn1ccn2nc(-c3ccccc3)c(CO)c2c1=O)N1CCc2ccccc21 | 4.3%
CCn1nc(C)c(CNC(=O)C(c2ccc(F)cc2)N(C)C)c1C (centres undefined) | -21.8%
CCOc1ccc(C(=O)Nc2ccc(-c3nnc4n3CCCCC4)cc2)cc1OCC | -18.1%
CCOC(=O)C1(Cc2ccccc2C(F)(F)F)CCN(C(=O)c2ccc[n+]([O-])c2)CC1 | -11.0%
O=C(c1ccn2cncc2c1)N1CCOCC1 | 5.0%[44.1 µM]
